# Test results as given in the supplement of paper PMC6555819.
# Columns and labels:
# Test in all cases: PBM binding z-score (relative to random genomic background probes); higher = stronger binding; sequences stand for … in GC…GCGATTGACAGCGTAGAATGAAGG
# [1] = system: FXR:RXRa (NR concentration 270 nM, RXRa partner concentration 90 nM)
# Procedure, shortened: (§1)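 Probes were double-stranded and carried 34-nt variable regions with direct-repeat seeds, single-nucleotide variants, half-site ablations and random human genomic background sequences, printed on custom Agilent 4×180K protein-binding microarrays. Arrays were incubated 1 h with ligand-free nuclear receptor dimers in PBS pH 7.4, 2% milk, 0.02% Triton X-100, 1 mM DTT, 0.2 mg/mL BSA and 0.4 mg/ml salmon testes DNA. Antibodies against each partner (one per run) detected binding, and scanned fluorescence was regression-normalized. Binding z-scores use the random background probes as reference.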
# [2] = system: LXRa:RXRa (NR concentration 270 nM, RXRa partner concentration 90 nM)
# Procedure, shortened: as §1
# [3] = system: LXRa homodimer (NR concentration 270 nM)
# Procedure, shortened: as §1
# [4] = system: LXRb:RXRa (NR concentration 270 nM, RXRa partner concentration 90 nM)
# Procedure, shortened: as §1
# [5] = system: LXRb homodimer (NR concentration 270 nM)
# Procedure, shortened: as §1
# [6] = system: PPARa:RXRa (NR concentration 270 nM, RXRa partner concentration 90 nM)
# Procedure, shortened: as §1
# [7] = system: PPARg:RXRa (NR concentration 180 nM, RXRa partner concentration 90 nM)
# Procedure, shortened: as §1
# [8] = system: PPARg:RXRa 270nM:90nM, anti-RXR (NR concentration 270 nM, RXRa partner concentration 90 nM)
# Procedure, shortened: as §1
# [9] = system: PPARg:RXRa 30nM:10nM, anti-RXR (NR concentration 30 nM, RXRa partner concentration 10 nM)
# Procedure, shortened: as §1
# [10] = system: PPARg:RXRa 90nM:30nM, anti-RXR (NR concentration 90 nM, RXRa partner concentration 30 nM)
# Procedure, shortened: as §1
# [11] = system: PPARg:RXRa DBDmut IVT, anti-RXR (DBD mutation: RXRa K156A/R161A, NR concentration 270 nM, RXRa partner concentration 90 nM)
# Procedure, shortened: as §1
# [12] = system: PPARg:RXRa IVT, anti-PPARg (NR concentration 270 nM, RXRa partner concentration 90 nM)
# Procedure, shortened: as §1
# [13] = system: PPARg DBDmut:RXRa IVT, anti-PPARg (DBD mutation: PPARg1 K132A/R137A, NR concentration 270 nM, RXRa partner concentration 90 nM)
# Procedure, shortened: as §1
# [14] = system: PPARg DBDmut IVT, anti-PPARg (DBD mutation: PPARg1 K132A/R137A, NR concentration 270 nM)
# Procedure, shortened: as §1
# [15] = system: PPARg homodimer (NR concentration 180 nM)
# Procedure, shortened: as §1
# [16] = system: PXR:RXRa (NR concentration 270 nM, RXRa partner concentration 90 nM)
# Procedure, shortened: as §1
# [17] = system: PXR homodimer (NR concentration 270 nM)
# Procedure, shortened: as §1
# [18] = system: RARa:RXR (NR concentration 270 nM, RXRa partner concentration 90 nM)
# Procedure, shortened: as §1
# [19] = system: RARa homodimer (NR concentration 270 nM)
# Procedure, shortened: as §1
# [20] = system: RARb:RXRa (NR concentration 270 nM, RXRa partner concentration 90 nM)
# Procedure, shortened: as §1
Sequence,PBM binding z-score [1],PBM binding z-score [2],PBM binding z-score [3],PBM binding z-score [4],PBM binding z-score [5],PBM binding z-score [6],PBM binding z-score [7],PBM binding z-score [8],PBM binding z-score [9],PBM binding z-score [10],PBM binding z-score [11],PBM binding z-score [12],PBM binding z-score [13],PBM binding z-score [14],PBM binding z-score [15],PBM binding z-score [16],PBM binding z-score [17],PBM binding z-score [18],PBM binding z-score [19],PBM binding z-score [20]
CCTAGTGGGCCATTCAGAGGTCATTGATCATATG,2.85,4.29,6.62,3.77,0.202,3.98,2.23,3.11,0.966,2.3,4.41,4.44,1.45,0.315,4.35,4.94,2.6,4.89,0.902,2.98
CCGACTGTGGCATAAGGTTACCATAAGCCAGCCC,0.578,2.4,0.142,1.07,-0.834,1.36,0.99,1.57,-0.0445,0.844,1.12,0.305,-0.617,-0.541,0.621,0.365,0.018,0.961,0.166,0.964
CAAACTAGGTCAAGAGGGCAAAGTCCGCTTCCCG,4.55,4,1.14,2.47,0.164,5.21,8.68,7.36,5.56,7.15,8.35,8.37,4.28,1.48,3.42,2.98,0.703,3.96,1.19,4.53
TCTTGTAGATCAAGCAGCTTAAGAAAGCCTGAGT,-0.352,-0.169,-0.373,-0.0264,-0.791,0.29,-0.61,1.03,2.17,1.5,1.1,0.213,-0.268,-0.032,0.0501,-0.0224,-0.129,-0.209,-0.515,-0.253
AGAACGAGGGCAATGAGTTGACAGCACGGGTGGC,0.329,0.24,-0.349,-0.388,-0.581,1.24,1.38,0.8,0.0302,0.423,3.68,2.54,0.168,0.4,-0.106,1.19,2.68,0.713,-0.225,2.12
TCTATTAGTTCATTAGGGCAACCGAAACAGCGGA,1.12,1.73,1.56,1.29,1.34,2.47,1.21,2.92,3.81,3.34,2.92,2.95,1.5,1.13,1.3,1.75,1.7,1.2,1.45,2.64
CAAACTAGGTCACGACAGGTCAAAGTCGAATGAC,6.86,7.66,5.39,6.7,0.955,6.08,9.79,7.85,6.54,8.02,8.69,9.13,4.46,5.24,4.07,6.3,0.87,6.14,1.65,5.04
TCATATATGTAAATGCTAGGTGAAAGTCCGATCT,0.494,0.5,0.273,0.561,0.139,0.627,0.741,1.86,3.23,2.59,2.12,0.736,1.47,0.87,-0.136,0.601,0.0676,0.644,0.525,0.329
GTACCAGGGTGAATAGGTCGTTGATGAGTAGGCG,0.645,0.813,-0.254,0.582,-0.461,2.09,1.15,1.61,0.0734,0.776,0.914,2.01,-0.169,-0.469,0.791,0.92,0.246,1.86,0.108,1.24
